± gives the standard deviation of the averaged measurements.
Key:
Conditions in all cases: concentration: 10 µM; 24 h
HCC1569 [1] = experiment: cell number relative to DMSO (% of DMSO); higher = more cells (less growth inhibition / toxicity)
Procedure, shortened: (§1)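 H1.0 nuclear intensity or cell number is stated as percent of the plate control, based on the median of replicates, and HCC1569 values were smoothed for positional effects. These came from HCC1569 and TDF cells treated with compounds at 10 µM for 24 h at 37 °C in triplicate, then fixed in 3.7% formaldehyde and stained with a rabbit anti-H1.0 antibody, an AlexaFluor 647 secondary and DAPI.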

TDF [2] = experiment: as above
Procedure, shortened: as §1

TDF [3] = experiment: H1.0 immunofluorescence intensity relative to DMSO (% of DMSO); higher = stronger H1.0 induction, active = 120 or more
Procedure, shortened: as §1

HCC1569 [4] = experiment: H1.0 immunofluorescence intensity relative to DMSO (% of DMSO); higher = stronger H1.0 induction, active = 140 or more
Procedure, shortened: as §1
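For H1.0 immunofluorescence intensity relative to DMSO in this document: TDF is a line of transformed human dermal fibroblasts of mesenchymal origin.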
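For cell number relative to DMSO in this document: TDF denotes transformed human dermal fibroblasts of mesenchymal origin.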

SMILES | cell number (HCC1569 [1]) | cell number (TDF [2]) | H1.0 immunofluorescence intensity (TDF [3]) | H1.0 immunofluorescence intensity (HCC1569 [4])
COc1ccccc1N1CCN(CCN(C(=O)c2ccc(I)cc2)c2ccccn2)CC1.Cl [p-MPPI hydrochloride] | 97.4 | 96.3 | 96.6 (inactive) | 93.4 (inactive)
CC(C)N=c1cc2n(-c3ccc(Cl)cc3)c3ccccc3nc-2cc1Nc1ccc(Cl)cc1 | 89.6 | 72.2 | 109 (inactive) | 118 (inactive)
CCCCC(=O)O[C@]1(C(=O)CO)[C@@H](C)C[C@H]2[C@@H]3CCC4=CC(=O)C=C[C@]4(C)[C@@]3(F)[C@@H](O)C[C@@]21C | 96.4 | 106 | 87.6 (inactive) | 103 (inactive)
CC(=O)NC(C(=O)O)C(C)(C)SN=O (stereo unspecified) [S-Nitroso-N-acetylpenicillamine] | 105 | 109 | 90.5 (inactive) | 96.7 (inactive)
CC(=O)SC1CC2=CC(=O)CCC2(C)C2CCC3(C)C(CCC34CCC(=O)O4)C12 (stereo unspecified) [Spironolactone] | 99.1 ± 3.8 | 105 ± 7.3 | 92.2 (inactive) | 104 (inactive)
CC(C)(C)c1cc(O)ccc1O [tert-Butylhydroquinone] | 104 | 97.2 | 96.4 (inactive) | 89.1 (inactive)
COc1cc(SC)ccc1C(=O)N1CCC(Cc2ccccc2)CC1 [p38 MAP Kinase Inhibitor VI, JX401] | 104 | 101 | 96.9 (inactive) | 117 (inactive)
Clc1cccc(CNC2=Nc3ccccc3NC23CCNCC3)c1 | 99 | 89.6 | 106 (inactive) | 124 (inactive)
CCn1cc(C(=O)O)c(=O)c2cc(F)c(N3CCNCC3)cc21 [Norfloxacin] | 100 | 108 | 105 (inactive) | 101 (inactive)
OCc1cc(C(O)CNCCCCCCOCCCCc2ccccc2)ccc1O (stereo unspecified) [Salmeterol] | 90.4 | 100 | 110 (inactive) | 132 (inactive)
CNCC(O)c1cccc(O)c1.Cl (stereo unspecified) [Phenylephrine hydrochloride] | 107 | 101 | 97.5 (inactive) | 94.3 (inactive)
CN1CCN(C2=c3ccccc3=Nc3ccc(Cl)cc3N2)CC1 [Clozapine] | 99.6 ± 4.2 | 105 ± 0.29 | 95.4 (inactive) | 106 (inactive)
COc1cc2c(CCNC(C)=O)c[nH]c2cc1Cl [6-Chloromelatonin] | 101 | 106 | 94.8 (inactive) | 90 (inactive)
CN(C)C(=O)Nc1cccc(-c2ccc(N(C)C)cc2)c1 [3-(4'-(dimethylamino)-[1,1'-biphenyl]-3-yl)-1,1-dimethylurea] | 101 | 101 | 97.6 (inactive) | 87.2 (inactive)
NC(=O)c1ccccc1 [Benzamide] | 98.5 | 87.1 | 99.2 (inactive) | 107 (inactive)
COc1cc(/C=C/C(=O)NCCn2c(C)cc3ccccc32)cc(OC)c1OC | 103 | 96.6 | 103 (inactive) | 106 (inactive)
COc1ccc(-c2cc(=O)c3c(O)cc(OC4OC(COC5OC(C)C(O)C(O)C5O)C(O)C(O)C4O)cc3o2)cc1O (stereo unspecified) [Diosmin] | 104 | 107 | 91.8 (inactive) | 92 (inactive)
O=C(C=Cc1ccc(O)cc1)CC(=O)C=Cc1ccc(O)cc1 [Bis demethoxycurcumin] | 83.7 | 95.1 | 96 (inactive) | 94.4 (inactive)
COc1ccc(CC2c3cc(OC)c(OC)cc3CC[N+]2(C)CCC(=O)OCCCCCOC(=O)CC[N+]2(C)CCc3cc(OC)c(OC)cc3C2Cc2ccc(OC)c(OC)c2)cc1OC.O=S(=O)([O-])c1ccccc1.O=S(=O)([O-])c1ccccc1 (stereo unspecified) [Atracurium besylate] | 98.9 | 103 | 94.5 (inactive) | 110 (inactive)
CNC(=O)C1OC(n2cnc3c(N)ncnc32)C(O)C1O (stereo unspecified) [5'-N-Methyl carboxamidoadenosine] | 110 | 110 | 104 (inactive) | 98.9 (inactive)
CC1CCC2(C(=O)O)CCC3(C)C(=CCC4C5(C)CC(O)C(O)C(C)(CO)C5C(O)CC43C)C2C1C (stereo unspecified) [Madecassic acid] | 105 | 102 | 91.6 (inactive) | 91.7 (inactive)
CN(C)C(=O)COC(=O)Cc1ccc(OC(=O)c2ccc(N=C(N)N)cc2)cc1.CS(=O)(=O)O | 99.4 | 115 | 91.2 (inactive) | 98.5 (inactive)
Nc1nc2ccc(Cl)cc2n2c(-c3ccccc3)nnc12 [8-chloro-1-phenyl[1,2,4]triazolo[4,3-a]quinoxalin-4-ylamine] | 104 | 102 | 93.9 (inactive) | 99 (inactive)
CC1CCc2c(N3CCC(O)CC3)c(F)cc3c(=O)c(C(=O)O)cn1c23 (stereo unspecified) [Nadifloxacin] | 107 | 89.2 | 98.7 (inactive) | 101 (inactive)
CC1CN(S(=O)(=O)c2cccc3cnccc23)CCN1.Cl.Cl (stereo unspecified) | 111 | 109 | 86.2 (inactive) | 81.1 (inactive)

SMILES | cell number (HCC1569 [1]) | cell number (TDF [2]) | H1.0 immunofluorescence intensity (TDF [3]) | H1.0 immunofluorescence intensity (HCC1569 [4])
CN1CCc2cccc3c2C1Cc1ccc(O)c(O)c1-3.Cl [(R)-(-)-Apomorphine.HCl] | 98.4 | 98.9 | 89.1 (inactive) | 103 (inactive)
CC(=O)OCC(=O)[C@@]1(O)CC[C@H]2[C@@H]3CCC4=CC(=O)CC[C@]4(C)[C@@]3(F)[C@@H](O)C[C@@]21C | 103 | 103 | 80 (inactive) | 104 (inactive)
COc1cc2ncnc(Sc3nnc(C)s3)c2cc1OC | 63.3 | 67.7 | 108 (inactive) | 160 (active)
CN(C)c1ccnc2sc3c(=O)n(N4CCCCCC4)cnc3c12 | 109 | 103 | 91 (inactive) | 89.5 (inactive)
COc1ccccc1OCC(O)CO (stereo unspecified) [Guaifenesin] | 102 | 102 | 98 (inactive) | 116 (inactive)
CN(C)CCC(c1ccc(Cl)cc1)c1ccccn1.O=C(O)C=CC(=O)O (single isomer, unassigned; (+)) [(+)-Chlorpheniramine maleate] | 104 | 104 | 99.2 (inactive) | 88.5 (inactive)
CC(O)CCCC(O)C=CC1C(O)CC(O)C1CC=CCCCC(=O)O [19(R)-Hydroxy-prostaglandin F2a] | 104 | 101 | 93.3 (inactive) | 95.9 (inactive)
CCCC(CCC)C(=O)NO [N-hydroxy-2-propylpentanamide] | 100 | 102 | 98.7 (inactive) | 80.8 (inactive)
CCCCC=CCCCCCCCCC(=O)O [10(E)-Pentadecenoic acid] | 103 | 95.8 | 110 (inactive) | 101 (inactive)
CCCCCC(O)C=CC1C(O)CC(O)C1CC(=O)CCC(=O)O (stereo unspecified) [2,3-Dinor-6-keto-prostaglandin F1a] | 103 | 114 | 88.8 (inactive) | 101 (inactive)
CCN(CC)CCCC(C)Nc1ccnc2cc(Cl)ccc12 (stereo unspecified) [Chloroquine] | 101 | 99.6 | 98.2 (inactive) | 93.6 (inactive)
Cc1cc(C(C)(C)C)c(O)c(C)c1CC1=NCCN1.Cl [Oxymetazoline.HCl] | 102 | 97.8 | 98.5 (inactive) | 98.2 (inactive)
CC1=CC(=O)C2=C(C)CCC3C(C)C(=O)OC3C12 (stereo unspecified) [Leucomisine] | 99.3 | 111 | 96.5 (inactive) | 95.6 (inactive)
O=C(O)c1cn(C2CC2)c2cc(N3C[C@@H]4C[C@H]3CN4)c(F)cc2c1=O | 99.1 | 109 | 91.9 (inactive) | 102 (inactive)
CN1CCN(C2=Nc3cc(F)ccc3Cc3ccccc32)CC1 [Fluperlapine] | 104 | 102 | 100 (inactive) | 118 (inactive)
CS(=O)(=O)O.NC(=NC(=O)c1nc(Cl)c(N)nc1N)Nc1ccccc1 [Phenamil methanesulfonate] | 103 | 116 | 88.9 (inactive) | 96.1 (inactive)
CCOC(=O)C1=C(C)NC(C)=C(C(=O)OCC)C1 [Diludin] | 97.2 | 103 | 93.7 (inactive) | 97.2 (inactive)
CC(C=CC1=C(C)CCCC1(C)C)=CC=CC(C)=CC(=O)O [9-cis Retinoic acid] | 105 ± 4.8 | 106 ± 5.2 | 87.8 (inactive) | 116 (inactive)
O.O=c1c(O)c(-c2ccc(O)cc2O)oc2cc(O)cc(O)c12 | 104 | 94.5 | 100 (inactive) | 98.8 (inactive)
CCCCCCCC/C=C\CCCCCCCC(=O)NCC(=O)O [[(9Z)-9-octadecenoylamino]acetic acid] | 99.2 | 100 | 96.9 (inactive) | 100 (inactive)
Cl.Cl.c1ccc2c3c([nH]c2c1)C1C2CCC(C4CCCNC42)N1CC3 (stereo unspecified) | 99.8 | 100 | 97.2 (inactive) | 101 (inactive)
CC(C)(C)OC(=O)CN(Cc1ccc(Cl)cc1)Cc1ccc([N+](=O)[O-])s1 | 100 | 105 | 102 (inactive) | 99 (inactive)
Cl.c1ccc(C2CN3CCSC3=N2)cc1 (single isomer, unassigned; (-)) [(-)-Tetramisole hydrochloride] | 108 | 97.3 | 92.4 (inactive) | 98.7 (inactive)
C[N+](C)(C)CCO.[Br-] [Choline bromide] | 104 | 108 | 96.9 (inactive) | 98 (inactive)

Source: the supplement of paper PMC7156485
